# Screening results as filed in PubChem.
# D3 antag: qHTS of D3 Dopamine Receptor Antagonist: qHTS; hit rate 2.5% among 360,000; D3R cells, DiscoveRx beta-arrestin luminescence, antagonist mode; active compounds read low; max response, negative = inhibition, %; in the data active means max response below about -50%; inconclusive means no clear call, values can overlap the other calls; further: on the % scale 0 is the no-effect control and ±100 the full control effect
#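 Cells plated overnight at 1500 cells/well, then exposed to library compounds with dopamine controls for 90 minutes at 37 degrees C. DiscoveRx reagent added for 30–60 minutes at room temperature; luminescence read, quantitative HTS format.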
# DT40 TDP1 CPT: qHTS for Inhibitors of human tyrosyl-DNA phosphodiesterase 1 (TDP1): qHTS in cells in presence of CPT. chicken DT40 Tdp1-/-;hTDP1 cells + 20 nM CPT, ATP luminescence, 48 h. Potency, µM (doses to about 46.2 µM), without a hit: top-dose activity change, negative = growth inhibition, actives largely listed as inhibitors. hit rate 12% among 420,000; further: potency means the concentration at half of the fitted maximal effect; on the % scale 0 is the no-effect control and ±100 the full control effect; nearly all actives have a fitted effect of over 55% in size
#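 Chicken DT40 Tdp1-/- cells stably complemented with human TDP1 were seeded at 400 cells/well in medium containing 20 nM camptothecin, exposed to pin-transferred compounds, and grown at 37 °C for at least 48 hr. Viability was read as ATP luminescence.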
# ClpP mod: qHTS Assay for Activators of ClpP. purified B. subtilis ClpP, FRET peptide cleavage, 20 min. Potency, µM (titrated, usually from 57.5 µM), for the others: top-dose activity change, negative = active. hit rate 1.9% among 340,000; active means well fitted falling curve with a large enough effect; inconclusive means small, poorly fitted or top-dose-only effect; inactive means no such curve, though single readings can be large or run the other way; further: potency means the concentration at half of the fitted maximal effect; the source files actives as falling curves though it sought activators and does not explain the sign; nearly all actives have a fitted effect of over 65% in size
#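 ClpP 10 microg/mL final, pH 8 Tris/KCl buffer with BSA, glycerol, Tween-20; compound pinned in; FRET-FV substrate; RT 20 min; Ex320/Em430; ΔFRET vs ADEP 5.8 microM, DMSO, no enzyme.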
# IL1B secr inh: qHTS for Inhibitors of Inflammasome Signaling: IL-1-beta AlphaLISA Primary Screen. THP-1 LPS/ATP IL-1B secretion, AlphaLISA, 16 h; active compounds read low. hit rate 4.7% among 360,000. activity change, % at 57.5 µM; in the data active means activity change below about -50%; inconclusive means mostly about -30% to -49%; further: on the % scale 0 is the no-effect control and ±100 the full control effect
#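 Secreted IL-1B measured by AlphaLISA bead assay after 16 h compound exposure of THP-1 cells; compounds (final up to 57.5 uM) added 1 h before LPS (250 ng/mL) and ATP (1.25 mM) stimulation; lower signal means less secretion.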
# TDP1 cell noCPT: qHTS for Inhibitors of human tyrosyl-DNA phosphodiesterase 1 (TDP1): qHTS in cells in absence of CPT. hit rate 15% among 420,000. Potency, µM (highest dose often 46.2 µM), for inactives: top-dose activity change, negative = growth inhibition, most hits filed as inhibitors. DT40 Tdp1-/- hTDP1 cells, no CPT, ATP luminescence, 48 h; further: potency means the concentration at half of the fitted maximal effect; on the % scale 0 is the no-effect control and ±100 the full control effect; nearly all actives have a fitted effect of over 55% in size
#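 No-CPT arm: Tdp1-/-;hTDP1 DT40 cells (400/well) plus compounds, incubated ≥48 hr at 37 °C. Readout CellTiter-Glo luminescence.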
# D3 ag: qHTS of D3 Dopamine Receptor Agonist: qHTS; D(3) dopamine receptor (Homo sapiens), P35462; D3R DiscoveRx beta-arrestin cells, luminescence, 90 min; max activation, %; hit rate 0.58% among 410,000; in the data active means max activation above about 30%; further: 0% is about no effect
#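 Cells at 1500/well, incubated overnight, then treated with pinned compounds (dopamine as control) for 90 min at 37 degrees C. DiscoveRx reagent added for 30 - 60 minutes at room temperature; luminescence read.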
# * hit, by the source's call; ? = inconclusive; . = no result shown. Hits are enriched below; roughly 21% of the tested compounds scored in any of these assays. Unless noted, the call rests on the fitted dose curve; in most records, active means well fitted inhibition curve with a large enough effect; inconclusive means small, poorly fitted or top-dose-only effect; inactive means flat fitted curve, though single readings scatter.
SMILES,D3 antag,DT40 TDP1 CPT,ClpP mod,IL1B secr inh,TDP1 cell noCPT,D3 ag
Cn1c(=O)c2sccc2n2c(CCCC(=O)NC3CCCCC3)nnc12,.,-14.9%,1.4%,.,-2.7%,-8.5
COc1ccc(-n2ccc(-c3nn(-c4cccc(C(F)(F)F)c4)ccc3=O)n2)cc1,?,?,1.7%,-12.5,18.4µM*,-7.7
COc1ccccc1CCNC(=O)CSc1nnc2ccc(-c3ccncc3)nn12,-18.8,-3.3%,1.3%,?,-1.6%,-17.0
CC1(C)OC(C)(C)/C(=C/Nc2ccc(O)cc2)C1=O,-8.7,?,0.8%,14.1,23.1µM*,0.5
O=C(NC(C(=O)N/N=C/c1c2ccccc2cc2ccccc12)c1n[nH]c(=O)c2ccccc12)c1ccccc1 (centres undefined),-4.5,8.2µM*,-5.4%,?,10.3µM*,2.8
CCOC(=O)CNC(=O)C1Cc2ccccc2CN1S(=O)(=O)c1cccs1 (centres undefined),-9.5,0.2%,.,-4.6,-1.4%,-12.4
CCOC(=O)c1c(NC(=O)COc2ccc(OC)cc2)sc(C(=O)N(CC)CC)c1C,.,?,-3.0%,.,7.31µM*,-0.4
O=C(C1CCN(S(=O)(=O)Cc2ccccc2)CC1)N1CCN(c2ncccn2)CC1,7.6,-11.9%,-1.8%,9.0,-14.1%,0.4
CC(=O)Nc1ccc(S(=O)(=O)N(C)CC(=O)OCC(=O)Nc2cc(C)on2)cc1,-15.2,-2.2%,-1.9%,-0.6,1.3%,1.2
NC(=O)CSc1nnc(NC(=O)C2CC(=O)N(c3ccc(F)cc3)C2)s1 (centres undefined),-0.8,-1.7%,-1.8%,0.0,20.6µM*,-0.3
CSc1ncc(C(=O)N2CCN(c3cccc(C(F)(F)F)c3)CC2)c(C)n1,.,?,-0.7%,.,18.4µM*,-4.7
Cc1nn(-c2ccccc2)c(N)c1N=Nc1ccccc1,-4.5,?,-3.7%,-68.3*,20.6µM*,2.0
CCn1c(-c2cc(-c3ccccc3)sc2N)n[nH]c1=S,13.6,?,.,10.7,8.2µM*,0.0
O=C(NC(=S)Nc1ccc(CN2CCOCC2)cc1)c1ccc(-c2cccc(Cl)c2)o1,17.3,16.4µM*,8.9%,?,7.31µM*,-2.1
O=C(c1ccc([N+](=O)[O-])o1)N1CCc2ccccc2C1,?,20.6µM*,-2.3%,-28.3,14.6µM*,-21.1
O=C(COc1cccnc1[N+](=O)[O-])NCc1ccccc1,0.7,0.8%,0.1%,0.0,22.8%,0.5
COC(=O)CCc1sc(Nc2ccc(OC)cc2)nc1-c1ccc(OC)cc1,.,?,-3.3%,.,?,6.6
CC1(C(=O)N2CCCCC2)CCN1C(=O)C1(c2ccccc2)CC1 (centres undefined),-12.6,0.5%,0.3%,21.2,-6.5%,5.5
Brc1ccc(OCc2nc(-c3ccccn3)n[nH]2)cc1,-3.7,?,-5.3%,-13.3,14.6µM*,-4.9
C=CCNc1ncnc2c1cnn2-c1ccc(Cl)cc1,1.5,?,-25.7%,3.5,?,0.8
CCN(CC)CC(=O)Nc1cccc(S(=O)(=O)N2CCCC2)c1,-22.8,-26.4%,.,4.6,?,-19.4
O=C1NC[C@H](c2ccccc2)OC(=O)[C@@H](Cc2ccc(F)cc2)C/C=C\C[C@H]1CC(=O)N(CCO)Cc1ccccc1,0.0,8.2µM*,1.2%,0.0,?,5.9
O=c1c2c3c(sc2n(Cc2cc(=O)n4ccccc4n2)c(=O)n1-c1ccccc1)CCC3,.,2.5%,-9.0%,.,-8.5%,0.2
COc1ccc(OC)c(CCNC(=O)c2ccc3c(c2)N(Cc2ccccc2)CCS3)c1,28.2,23.1µM*,3.6%,2.1,16.4µM*,3.8
O=C(Nc1ccc(Cl)cc1)c1csc(COCCO)n1,0.3,-13.5%,0.2%,27.2,-24.8%,2.3
SMILES,D3 antag,DT40 TDP1 CPT,ClpP mod,IL1B secr inh,TDP1 cell noCPT,D3 ag
Cc1ccc(C)c(CN2C(=O)CSc3ccc(C(=O)NCCc4ccc(Cl)cc4)cc32)c1,.,8.2µM*,-0.4%,.,?,2.3
Cc1cc(C(F)F)n2nc(C(=O)Nc3cccc(S(=O)(=O)N4CCOCC4)c3)nc2n1,-7.6,-2.9%,-3.1%,-2.2,-17.1%,0.0
C=CCSc1nnc(-c2sc(-c3ccccc3)nc2C)n1C,-9.7,?,35.5µM*,-10.9,-22.1%,4.7
Cc1nc2c(-c3ccccc3)c(C)nn2c(C)c1CCC(=O)N1CCN(c2ccccc2)CC1,.,-2.6%,-1.0%,.,?,1.4
CC1CN(CCOc2cccc(Oc3ccccc3)c2)CC(C)O1 (centres undefined),-23.0,?,0.5%,15.5,?,-22.6
CCCn1c(=O)c2c(ncn2C)n(CCC)c1=O,-10.2,?,-0.6%,-3.7,3.66µM*,-0.6
Cc1ccc(S(=O)(=O)c2cnc(SCC(=O)Nc3cccc(Cl)c3)nc2N)cc1C,.,?,-7.0%,.,23.1µM*,1.3
COc1ccc(C(=O)C=Cc2ccc(OCc3ccccc3)c(OC)c2)cc1OC,35.0,7.31µM*,-21.2%,-90.1*,4.61µM*,5.6
Cc1ccc(NC(=O)Cn2nc(C(=O)O)c3ccccc3c2=O)c([N+](=O)[O-])c1,7.7,-11.5%,.,16.0,-8.7%,21.6
Cc1cc(C(C)(C)C)oc1C(=O)N(CC(=O)NC1CCCC1)Cc1ccccc1Cl,-7.4,13µM*,0.8%,?,13µM*,-12.0
COc1cc(-c2coc3c(C(=O)NCc4ccccc4)cccc23)ccc1O,6.6,18.4µM*,-1.1%,?,-76.5%,3.0
O=C(NCC1CCN(Cc2cccc(Cl)c2)CC1)Nc1ccccc1Cl,?,-21.2%,.,-83.4*,?,-24.7
COc1ccc(-c2nnc(NC(=O)C3CCCN3S(=O)(=O)c3cccs3)o2)cc1 (centres undefined),7.2,?,-1.7%,5.2,-26.6%,2.1
COc1ccc(N(CC(=O)NCCSCc2ccccc2Cl)S(C)(=O)=O)cc1Cl,-16.2,11.6µM*,-1.7%,0.0,?,-4.2
